Many of the other results were omitted from the sample, so hits are more common in it than they were.
RMI-FANCM inh: RMI-FANCM interaction inhibition; Fluorescence polarization, RMI core complex with F-MM2 peptide; hits give low values; FP signal (polarization) at 33 µM; 70,000 tested, 0.58% active; AID 1159607; in the data active = FP signal below about 40
An asterisk follows results filed as active; ! = a repeat was not active.

SMILES	RMI-FANCM inh
NC(=O)c1ccc(NC(=O)C(=O)NCC2COC3(CCCCC3)O2)cc1 (stereo not given)	84
Cc1sc(N)c(C(=O)c2cccc(C(F)(F)F)c2)c1C	58
CCOC(=O)c1cccc(O)c1O	47
CC1=C(C)CC2C(=O)N(c3ccc(O)cc3)C(=O)C2C1 (stereo not given)	59
O=C(COc1ccccc1)NCC1CCN(Cc2ccccc2)CC1	75
NC(=O)c1c(NC(=O)CS(=O)(=O)c2ccccc2)sc2c1CCN(Cc1ccccc1)C2	21*
CSCCn1c(=NC(=O)c2ccnn2C)sc2cc(S(C)(=O)=O)ccc21	67
CC(=O)ON1C(=O)c2cccc3cccc(c23)C1=O	52
O=C(CCCS(=O)(=O)c1ccc(Cl)cc1)Nc1nc(-c2ccc([N+](=O)[O-])cc2)cs1	55
COc1cccc(CC(=O)NNC(=O)NC(=O)c2ccccc2Cl)c1	55
CCOC(=O)c1c(NC(=O)CCS(=O)(=O)c2ccc(Cl)cc2)sc2c1CCN(C(C)=O)C2	66
CC(=O)Nc1ccc(OCCCNC(=O)c2c(-c3ccccc3)noc2C)cc1	63
CC1(C)COc2ccc(N)cc2NC1=O	37*
Cc1nn(C2CCS(=O)(=O)C2)c2nc(-c3ccccc3)cc(C(=O)NCC3CCCO3)c12 (stereo not given)	66
O=C(CCc1ccc(O)cc1)N/N=C\C=C\c1ccccc1	58
CCc1c2c(nc3sc(C(=O)c4ccc(Cl)c(Cl)c4)c(N)c13)CC(C)(C)CC2=O	-31*
CCOC(=O)CNC(=O)c1cc([N+](=O)[O-])ccc1Oc1ccc(OC)cc1	59
CCCN1CCCc2cc(CCNC(=O)Cc3ccc(F)cc3)ccc21	28*
O=C(c1ccc(N2C(=O)C3CCCCC3C2=O)cc1)N1CCN(c2cccc(C(F)(F)F)c2)CC1 (stereo not given)	64
N#CCCSc1ccccc1NC(=O)c1ccc(Cl)s1	59
Cc1ccc(S(=O)(=O)N=Cc2cccc([N+](=O)[O-])c2)cc1	61
Cc1cccc(N2CCC(=NC(N)=S)N2)c1	56
O=C(O)CCCn1c(=S)[nH]c2cc3c(cc2c1=O)OCO3	56
Cc1cc(NC(=O)NCCCSc2nnnn2-c2ccccc2)no1	54
N#Cc1c(N)c(C#N)c2c(c1-c1ccco1)Cc1ccccc1-2	12*
SMILES	RMI-FANCM inh
CCOC(=O)c1cc(C#N)c2ccccn2c1=O	33*
S=C(NC1CC2C=CC1C2)N1CCOCC1 (stereo not given)	62
CC(=O)CC(=O)CCC(=O)O	54
Cc1cc(=S)nc(-c2ccccn2)[nH]1	55
N#C/C(=C\Nc1ccc(S(=O)(=O)NC(N)=O)cc1)c1nc(-c2ccc(Cl)cc2)cs1	15*
CS(=O)(=O)Nc1ccccc1C1=NN(C(=O)c2ccco2)C(c2ccccc2Cl)C1 (stereo not given)	74
N#CC1=C(N)OC(c2ccco2)=C(C#N)C1c1ccco1 (stereo not given)	56
Cc1c(NC(=S)NCCCn2ccnc2)c(=O)n(-c2ccccc2)n1C	58
COc1ccc(/C=N\Nc2nc(-c3cccs3)cs2)cc1	61
COc1ccc(NC(=O)Nc2cccc(C(F)(F)F)c2)c(OC)n1	55
Cn1c(=NC(=S)NC(=O)c2ccc(S(=O)(=O)N3CCCC3)cc2)sc2c3ccccc3ccc21	77
NC(=O)C1Cc2ccccc2N1C(=O)CCCN1C(=O)c2ccccc2C1=O (stereo not given)	51
O=C(CC1CCCC1)NCCN1CCn2cc(OCc3ccc(F)cc3)c(=O)cc2C1=O	64
CC(C)(C)C(=O)Nc1sc2c(c1C#N)CCCC2	58
O=C1CC(c2ccccc2)CC(=O)N1c1ccccc1	56
CCOCC(=O)Nc1ccc2c(c1)CCC(=O)N2	68
Cc1ccc(-c2ccc(N3CCN(S(=O)(=O)c4ccccc4Cl)CC3)nn2)c(C)c1	80
COc1cc(C(=O)Nc2ccccc2N2CCCCC2)cc(OC)c1OC	58
COc1ccc(-c2nn(-c3ccccc3)cc2/C=C2\SC(=O)NC2=S)cc1	27*
Cn1c(=O)c2c(O)c(C=Nc3cccc([N+](=O)[O-])c3)c(=O)n(C)c2n(C)c1=O	28*
CC(C)(C)C(=O)Nc1ccc(F)cc1	64
CCOc1ccc(-c2[nH]ncc2Oc2cccc(OC)c2)c(O)c1	59
CCOC(=O)c1c(N)oc2c(-c3ccc(C)cc3)c3c(C(=O)OCC)c(N)oc3cc12	22*
CC(=O)OCC[C@H](C)CCC=C(C)C	64
CC(C)N1CCc2c(sc(NC(=O)c3ccn(C)n3)c2C(N)=O)C1	74
SMILES	RMI-FANCM inh
O=C(Cc1csc(SCc2ccc(Br)cc2)n1)NCc1cccs1	80
Cc1c(O)ccc2c(CN3CCCCC3)cc(=O)oc12	18*
CC(=O)Nc1ccc(SCC(=O)Nc2nc3ccccc3s2)nn1	106
C=CCn1c(SCC(=O)c2ccc(C)c(C)c2)nc2sc3c(c2c1=O)CCCC3	77
Cc1ccc(N2C(=O)C=CC2=O)c([N+](=O)[O-])c1	-7*
CCOCCCN1COc2ccc3c(=O)c(-c4ccc(Cl)cc4)coc3c2C1	63
O=C(c1ccccc1)c1ccc2c3c(cccc13)CC2	62
COC(=O)c1ccccc1NC(=O)CC1CCCCN1S(=O)(=O)c1cccs1 (stereo not given)	68
Cc1nnc(N2C(=O)C(=O)C(=C(O)c3ccc(Cl)cc3)C2c2ccc([N+](=O)[O-])cc2)s1 (stereo not given)	59
Cc1c(C(=O)NCCOc2ccc3c(c2)OCO3)cccc1[N+](=O)[O-]	60
CC(N)=NN(C)c1cccc(F)c1C#N	53
Clc1ccccc1-c1nc(-c2ccc3nonc3c2)no1	58
C[C@H](NC(CCc1ccccc1)C(=O)O)C(=O)N1CCC[C@H]1C(=O)O (stereo not given in full)	34*
Cc1ccc(C)c(CN2C(=O)N(Cc3ccc(F)cc3)S(=O)(=O)c3ccccc32)c1	64
O=C(O)/C=C\C(=O)Nc1ccccc1OC(F)(F)F	53
COc1ccc(N2CCN(CCNS(=O)(=O)c3ccccc3Cl)CC2)cc1	62
C/C(=N\NC(=O)CCCC(=O)O)c1c(-c2ccccc2)c2cc(Cl)ccc2[nH]c1=O	60
COc1cccc(/C=N\NC(=O)c2nc(N)n[nH]2)c1OC	61
O=C(NCc1ccco1)C(=O)Nc1ccc(N2CCCS2(=O)=O)cc1	63
O=C(CSc1nnc2n1CCN2c1ccc(F)cc1)N1CCc2ccccc21	53
OCc1ccccc1O[C@@H]1O[C@H](CO)[C@@H](O)[C@H](O)[C@H]1O	59
COc1ccc(NC(=O)CC2SC(=N)NC2=O)c([N+](=O)[O-])c1 (stereo not given)	64
COC(=O)c1sc(NC(=O)CS(=O)(=O)c2ccc(Cl)cc2)c(C(=O)OC)c1C	59
CCN1C(=O)/C(=C/c2c(C)c(C#N)c(=O)n(C)c2N2CCN(c3ccc(F)cc3)CC2)SC1=S	15*
C=CCn1c(SCC(=O)Nc2nc3ccc(C)cc3s2)nc2c([nH]c3ccccc32)c1=O	81
SMILES	RMI-FANCM inh
O=C(NCc1ccccn1)c1c[nH]c2ccccc2c1=O	58
CC(SC1=NCCN1S(=O)(=O)c1ccc(Br)cc1)c1ccccc1 (stereo not given)	59
Cc1nc(-c2ccccn2)n[nH]1	63
O=C(CSc1cn(CCNC(=O)c2ccccc2F)c2ccccc12)NCc1ccc2c(c1)OCO2	76
Oc1c(Cl)cc(Cl)cc1C=Nc1cccc2cccnc12	27*
O=C(O)c1cc(=O)[nH]c2c(C(F)(F)F)cccc12	56
Oc1c(Cl)cc(Cl)cc1C=Nc1ccc2c(c1)COCO2	37*
CC(C)N1CCc2c(sc(NC(=O)CN3C(=O)c4ccccc4C3=O)c2C(N)=O)C1	-4*
CC(C)(C)c1csc(NC(=O)C2CCCN(S(=O)(=O)c3ccc(Cl)s3)C2)n1 (stereo not given)	56
O=C(Cn1cnc2ccccc21)N1CCOCC1	58
Cc1cc(NC(=O)C(=O)NCC(c2cccc3ccccc23)N2CCCC2)c2ccccc2n1 (stereo not given)	63

Assay outcomes (PubChem)
